Screens (PubChem BioAssay)
Most compounds without a hit are left out; they make up all but 3.5% or so of the library.
MITF inh: inhibitors of human MITF; AlphaScreen MITF homodimerization, bead proximity signal; inhibition, % at 2.6 µM; 650,000 compounds, 0.91% hits; AID 1259374; in the data active = inhibition above about 50%;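 note: 0% = vehicle wells with protein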
Target sequence (O75030 whole entry, looked up): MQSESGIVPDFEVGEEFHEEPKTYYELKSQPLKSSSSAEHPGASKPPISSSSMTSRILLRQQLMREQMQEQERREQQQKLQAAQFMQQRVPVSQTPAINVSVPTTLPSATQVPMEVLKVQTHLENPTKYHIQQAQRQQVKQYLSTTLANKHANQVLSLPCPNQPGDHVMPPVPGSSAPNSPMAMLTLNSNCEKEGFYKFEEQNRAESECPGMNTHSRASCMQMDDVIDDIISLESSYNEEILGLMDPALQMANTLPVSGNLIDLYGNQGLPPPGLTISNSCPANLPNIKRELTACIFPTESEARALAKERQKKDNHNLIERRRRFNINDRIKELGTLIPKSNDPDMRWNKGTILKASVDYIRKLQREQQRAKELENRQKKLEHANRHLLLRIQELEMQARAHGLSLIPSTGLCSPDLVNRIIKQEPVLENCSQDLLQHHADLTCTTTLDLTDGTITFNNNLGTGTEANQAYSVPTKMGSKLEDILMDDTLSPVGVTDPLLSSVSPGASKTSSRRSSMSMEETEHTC
TEAD-YAP block: TEAD-YAP interaction inhibition; inhibition, % at 9.12 µM; HEK-TIYL cells, TEAD-Gal4/YAP UAS-luciferase luminescence; AID 1259422; 640,000 compounds, 1.4% hits; in the data active = inhibition above about 32%;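 note: 0% = median of test compound wells and 100% = reference inhibitor wells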
GPR151 activ: activates the human receptor GPR151; Q8TDV0; PathHunter beta-arrestin GPR151 cells, luminescence; activation, % at 11.2 µM; 650,000 compounds, 1% hits; in the data active = activation above about 4.9%;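 note: 0% = median of compound wells and 100% = cells with positive control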
FBW7 activator: activators of human E3 ligase FBW7; AlphaScreen FBW7–phospho-cyclin E peptide binding, activator screen; 650,000 compounds, 0.13% hits; normalized activity (activation), % at 26.1 µM; Q969H0; in the data active = normalized activity above about 1.9%;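 note: purified mutant Fbw7 with reduced substrate affinity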
* marks the source's active call; other numbers are inactive results.

SMILES	MITF inh	TEAD-YAP block	GPR151 activ	FBW7 activator
O=[N+]([O-])c1cc(C(F)(F)F)ccc1NCCNCCO	-7	12	0	0
COc1ccc(-c2csc(NC(=O)c3ccc(S(=O)(=O)N4CCOCC4)cc3)n2)c(OC)c1	-12	41*	0	0
O=C(/C=C/Nc1ccccc1I)c1ccccc1	-1	91*	-5	0
COc1cc(CN2CCN(Cc3cccc(OC)c3OC)CC2)cc(OC)c1	27	2	0	-1
CCn1c(=O)c(-c2ccccc2)c(O)c2ccccc21	7	0	-2	0
COC(=O)c1ccccc1NC(=O)CSc1nc2ccccc2c(=O)[nH]1	2	5	0	0
COc1ccc(CCNc2cc(N3CCCCC3)ccc2[N+](=O)[O-])cc1OC	8	39*	0	0
COc1cccc(/C=N/NC(=O)c2cc3ccccc3cc2O)c1O	24	53*	-6	0
Cc1ccc(S(=O)(=O)NCC(c2ccccc2)N2CCOCC2)cc1 (centres undefined)	-2	5	1	0
CC(C)Nc1ncnc2c1cnn2-c1ccc(Cl)cc1	18	56*	0	0
CC1(C)CC2(CC(C)(C)N1)OC(=O)N(Cc1ccccn1)C2(C)O (centres undefined)	2	-8	0	0
O=C(/C=C\c1ccc([N+](=O)[O-])cc1)Nc1nnc(-c2ccccc2)o1	0	-6	0	0
OC(COc1ccccc1)CN1CCOCC1 (centres undefined)	-1	1	0	0
OCCNc1nc(-c2ccccc2)nc2c1ncn2-c1ccsc1	-3	42*	2	0
COc1cccc(C2(O)CSC3=C(C#N)C(c4cccc(F)c4)CC(=O)N32)c1 (centres undefined)	-23	48*	0	-1
CCN(CC(=O)Nc1ccc(F)cc1Cl)CC(=O)NC(C)C	5	0	-1	0
CCN1C(=O)S/C(=C/c2cc(C)n(-c3ccccn3)c2C)C1=O	10	69*	1	0
CCCS(=O)(=O)c1ncc(Cl)c(C(=O)Nc2ccc(C(=O)OC)cc2)n1	5	43*	-1	0
O=C(COc1cccc([N+](=O)[O-])c1)N/N=C/c1ccc(O)c(I)c1	5	5	0	0
OCCNc1nc(Nc2ccncc2)nc2c1ncn2-c1ccsc1	13	60*	2	0
CCOc1ccc(/C=C/c2nc3ccccc3c(=O)o2)cc1	-3	83*	-8	0
c1cc(-n2cnc3c(NC4CC4)nc(N4CCOCC4)nc32)cs1	-1	56*	-1	0
O=C1/C(=C\c2ccco2)CCC/C1=C\c1ccco1	83*	0	0	0
CC(C)n1cnc2c(NC3CCN(Cc4ccccc4)CC3)nc(-c3ccc(C(=O)NC4CC4)cc3)nc21	1	52*	2	0
COc1cccc(C2Nc3ccc(C(=O)c4ccccc4)cc3NC3=C2C(=O)CCC3)c1 (centres undefined)	-2	60*	1	0
SMILES	MITF inh	TEAD-YAP block	GPR151 activ	FBW7 activator
CCOc1cccc(OCCOCCNCCCOC)c1	23	-15	-2	0
Cn1c(=O)c2[nH]c(Nc3cccc(C(F)(F)F)c3)nc2n(C)c1=O	16	45*	1	0
CNC(=O)c1ccccc1Nc1cc(NC(=O)Cc2ccsc2)ncc1C(F)(F)F	-9	77*	0	0
O=C(N/N=C/c1cccc(O)c1O)c1ccc(O)cc1	57*	-9	-1	-1
CCN(CC)c1nc(C)nc2sc(C(=O)Nc3ccc(Oc4ccccc4)cc3)c(C)c12	-12	-11	0	0
CCCSc1nnc(Sc2nnnn2-c2ccccc2)s1	3	56*	1	0
COc1ccc(CCNc2cc(-c3ccc(OC)nc3)nc(N)n2)cc1	0	51*	-1	0
CC(=O)c1cccc(-c2nc(NCCN(C(C)C)C(C)C)c3ncn(-c4ccsc4)c3n2)c1	3	49*	-1	0
CC(=O)c1ccc(N2C(=O)/C(=C3/C(=O)N(C(C)=O)c4ccccc43)SC2=S)cc1	7	-5	-1	0
CCOc1ccc(/C=C/C(=O)Nc2ccc3nc4n(c(=O)c3c2)CCCC4)cc1OC	2	-8	1	0
CC(=O)C1=NN(c2ccc(Cl)cc2)C(c2ccc3c(c2)OCO3)N1C(C)(C)C (centres undefined)	28	2	0	2.0*
COc1ccc(C2CC(C(F)(F)F)n3nc(C(=O)N4CCCCC4)cc3N2)cc1OC (centres undefined)	-6	38*	0	0
O=C1OC(c2ccc(Cl)cc2)=N/C1=C\c1ccc(OCc2ccccc2)cc1	8	-11	1	0
Nc1nc2c(nc(N3CCOCC3)n2C2OC(CO)C(O)C2O)c(=O)[nH]1 (centres undefined)	10	4	-1	2.3*
CCOc1ccc(-c2csc3c(=O)n(Cc4ccccc4)cnc23)cc1OCC	-7	16	0	0
Cc1ccc(C)c(OCC(=O)Nc2ccccc2C(N)=O)c1C	9	48*	-2	1
c1cc(Nc2nc(NCCN3CCOCC3)c3ncn(-c4ccsc4)c3n2)ncn1	11	37*	0	0
Cc1ccccc1-n1nc2c(c1NC(=O)c1cc([N+](=O)[O-])ccc1Cl)CS(=O)(=O)C2	-19	67*	3	0
O=C(c1nn2c(C(F)(F)F)cc(-c3ccc(Br)cc3)nc2c1Br)N1CCCC1	6	0	-2	0
O=C1CCN(c2nc3cc(F)ccc3n3ccnc23)CCN1	25	-3	0	0
COc1ccc(OC)c(/C=C2\SC(=Nc3ccccc3)NC2=O)c1	6	8	0	0
COc1ccc2cnn(-c3nc4ccccc4[nH]3)c(=O)c2c1OC	-5	43*	-4	0
CCN1CCN(CC(=O)Nc2ccc(C(F)(F)F)cc2)C(=O)C1=O	6	12	0	1
CN(C)CCNC(=O)c1cc2c(-c3ccc(Cl)cc3)nn(C)c2s1	11	68*	-1	1
CCNc1nc(Nc2cc(OC)c(OC)c(OC)c2)c2ncn(Cc3ccc(C(F)(F)F)cc3)c2n1	5	52*	1	0
OC(COc1ccc(OCC(O)CN2CCOCC2)cc1)CN1CCOCC1 (centres undefined)	4	-5	-2	0
CCCc1sc(NC(=O)c2ccc(C)cc2)c(C(=O)O)c1C	14	52*	-1	1
COc1ccc(OCC(=O)NCc2nc(-c3cccc(C)c3)no2)cc1	-3	-4	-1	0
Cn1cc(-c2ccc3cnc(Nc4ccc(-n5cnc(-c6ccncc6)n5)cc4)nc3c2)cn1	14	45*	-1	1
COc1cc(C2Nc3ccc(C(=O)c4ccccc4)cc3NC3=C2C(=O)CCC3)cc(OC)c1O (centres undefined)	-11	68*	-1	0
